Experimental findings from ChEMBL document CHEMBL1961873, “Compounds: GSK PKIS; Assays: Nanosyn kinase panel” (2012) are described below.

Values joined by “and” are separate entries in the source; they are usually repeats but may differ in a detail not shown here. Equal values may be shown once.

The target in assay [1] is T1, 3-phosphoinositide-dependent protein kinase 1 (Homo sapiens) (UniProt O15530).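 Note: values are mean inhibition of PDK1.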
T1 sequence (whole entry): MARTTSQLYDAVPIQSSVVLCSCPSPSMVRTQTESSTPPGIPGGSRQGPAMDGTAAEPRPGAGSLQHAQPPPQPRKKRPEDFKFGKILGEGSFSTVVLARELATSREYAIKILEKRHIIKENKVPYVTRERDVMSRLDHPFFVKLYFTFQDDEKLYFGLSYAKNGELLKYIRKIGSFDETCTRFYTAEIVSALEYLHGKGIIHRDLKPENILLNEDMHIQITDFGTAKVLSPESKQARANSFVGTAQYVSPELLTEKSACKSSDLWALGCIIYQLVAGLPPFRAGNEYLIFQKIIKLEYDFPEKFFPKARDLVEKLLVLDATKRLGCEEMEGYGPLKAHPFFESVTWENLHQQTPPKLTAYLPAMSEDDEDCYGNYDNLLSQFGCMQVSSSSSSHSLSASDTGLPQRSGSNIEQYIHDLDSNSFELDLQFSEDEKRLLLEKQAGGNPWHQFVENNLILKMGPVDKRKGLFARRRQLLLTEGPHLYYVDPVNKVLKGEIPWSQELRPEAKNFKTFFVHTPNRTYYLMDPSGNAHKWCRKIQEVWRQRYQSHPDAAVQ
The conditions noted are these: at 0.1 µM.

The target of assay [2] is cAMP-dependent protein kinase catalytic subunit alpha (Homo sapiens) (UniProt P17612). The conditions noted are these: at 0.1 µM.
The target is the same in assay [3]. Conditions: at 1 µM.
The target in assay [4] is Protein kinase C alpha type (Homo sapiens) (UniProt P17252). The conditions noted are these: at 0.1 µM.
Assay [5] shares this target. The conditions noted are these: at 1 µM.
For assay [6], the target named is Protein kinase C beta type (Homo sapiens) (UniProt P05771). Conditions: at 0.1 µM.
The target is the same in assay [7]. The conditions noted are these: at 1 µM.
In assay [8] the target is Protein kinase C eta type (Homo sapiens) (UniProt P24723). The conditions noted are these: at 0.1 µM.
For assay [9] the target is unchanged. Conditions: at 1 µM.
Assay [10] has as its target Protein kinase C gamma type (Homo sapiens) (UniProt P05129). The conditions noted are these: at 0.1 µM.
The target is the same in assay [11]. The conditions noted are these: at 1 µM.
In assay [12] the target is T2, Protein kinase C iota type (Homo sapiens) (UniProt P41743).
T2 sequence (whole entry): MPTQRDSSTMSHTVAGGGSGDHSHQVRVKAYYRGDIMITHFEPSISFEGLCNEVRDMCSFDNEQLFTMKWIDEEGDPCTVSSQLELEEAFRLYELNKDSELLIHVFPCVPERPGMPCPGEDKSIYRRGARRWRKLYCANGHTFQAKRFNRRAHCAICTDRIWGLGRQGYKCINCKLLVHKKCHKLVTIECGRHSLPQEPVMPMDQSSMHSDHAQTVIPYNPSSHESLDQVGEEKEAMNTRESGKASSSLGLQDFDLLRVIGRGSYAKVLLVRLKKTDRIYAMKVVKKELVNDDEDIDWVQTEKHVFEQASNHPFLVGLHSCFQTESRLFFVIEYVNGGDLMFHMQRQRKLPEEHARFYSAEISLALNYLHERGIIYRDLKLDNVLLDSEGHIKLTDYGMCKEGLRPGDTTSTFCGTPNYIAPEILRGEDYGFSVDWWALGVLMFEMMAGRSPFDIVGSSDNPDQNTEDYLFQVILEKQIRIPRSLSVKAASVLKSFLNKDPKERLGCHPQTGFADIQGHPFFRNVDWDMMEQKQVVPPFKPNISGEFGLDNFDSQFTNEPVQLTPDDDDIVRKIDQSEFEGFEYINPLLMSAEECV
The conditions noted are these: at 0.1 µM.

Assay [13] has as its target T2, Protein kinase C iota type (Homo sapiens). The conditions noted are these: at 1 µM.
Assay [14] concerns the target Protein kinase C theta type (Homo sapiens) (UniProt Q04759). The conditions noted are these: at 0.1 µM.
Assay [15] has the same target. The conditions noted are these: at 1 µM.
The target of assay [16] is Protein kinase C beta type (Homo sapiens) (UniProt P05771). The conditions noted are these: at 0.1 µM. This is another data set of the same source.
The target is the same in assay [17]. Conditions: at 1 µM. The source holds these as a separate data set.
Assay [18] concerns the target T3, Serine/threonine-protein kinase D1 (Homo sapiens) (UniProt Q15139).
T3 sequence (whole entry): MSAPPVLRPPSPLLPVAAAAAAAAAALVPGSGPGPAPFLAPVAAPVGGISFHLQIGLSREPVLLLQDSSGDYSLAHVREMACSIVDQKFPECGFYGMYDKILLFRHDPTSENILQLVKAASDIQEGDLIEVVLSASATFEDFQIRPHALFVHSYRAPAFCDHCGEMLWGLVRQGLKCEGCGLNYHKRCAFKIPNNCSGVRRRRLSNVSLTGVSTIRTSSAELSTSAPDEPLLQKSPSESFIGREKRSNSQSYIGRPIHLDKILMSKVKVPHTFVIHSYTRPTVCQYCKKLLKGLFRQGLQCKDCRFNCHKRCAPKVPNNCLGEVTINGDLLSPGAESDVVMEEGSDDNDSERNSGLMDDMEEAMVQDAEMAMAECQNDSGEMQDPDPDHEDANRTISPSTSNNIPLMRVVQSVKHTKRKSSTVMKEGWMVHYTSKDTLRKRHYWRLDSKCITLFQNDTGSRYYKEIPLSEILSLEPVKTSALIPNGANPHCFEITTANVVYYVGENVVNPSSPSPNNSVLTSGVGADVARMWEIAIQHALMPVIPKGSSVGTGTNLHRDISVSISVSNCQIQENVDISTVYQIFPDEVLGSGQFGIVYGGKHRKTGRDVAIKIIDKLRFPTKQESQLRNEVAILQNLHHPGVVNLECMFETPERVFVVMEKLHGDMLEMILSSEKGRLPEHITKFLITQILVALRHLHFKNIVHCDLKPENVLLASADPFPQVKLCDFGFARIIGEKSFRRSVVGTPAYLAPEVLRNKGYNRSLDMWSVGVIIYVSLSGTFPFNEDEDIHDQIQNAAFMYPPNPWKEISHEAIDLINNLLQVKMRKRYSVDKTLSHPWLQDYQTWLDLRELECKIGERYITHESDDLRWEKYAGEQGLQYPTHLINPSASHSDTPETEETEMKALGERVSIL
The conditions noted are these: at 0.1 µM.

In assay [19] the target is T3, Serine/threonine-protein kinase D1 (Homo sapiens). Conditions: at 1 µM.
Assay [20] deals with T4, Serine/threonine-protein kinase D2 (Homo sapiens) (UniProt Q9BZL6).
T4 sequence (whole entry): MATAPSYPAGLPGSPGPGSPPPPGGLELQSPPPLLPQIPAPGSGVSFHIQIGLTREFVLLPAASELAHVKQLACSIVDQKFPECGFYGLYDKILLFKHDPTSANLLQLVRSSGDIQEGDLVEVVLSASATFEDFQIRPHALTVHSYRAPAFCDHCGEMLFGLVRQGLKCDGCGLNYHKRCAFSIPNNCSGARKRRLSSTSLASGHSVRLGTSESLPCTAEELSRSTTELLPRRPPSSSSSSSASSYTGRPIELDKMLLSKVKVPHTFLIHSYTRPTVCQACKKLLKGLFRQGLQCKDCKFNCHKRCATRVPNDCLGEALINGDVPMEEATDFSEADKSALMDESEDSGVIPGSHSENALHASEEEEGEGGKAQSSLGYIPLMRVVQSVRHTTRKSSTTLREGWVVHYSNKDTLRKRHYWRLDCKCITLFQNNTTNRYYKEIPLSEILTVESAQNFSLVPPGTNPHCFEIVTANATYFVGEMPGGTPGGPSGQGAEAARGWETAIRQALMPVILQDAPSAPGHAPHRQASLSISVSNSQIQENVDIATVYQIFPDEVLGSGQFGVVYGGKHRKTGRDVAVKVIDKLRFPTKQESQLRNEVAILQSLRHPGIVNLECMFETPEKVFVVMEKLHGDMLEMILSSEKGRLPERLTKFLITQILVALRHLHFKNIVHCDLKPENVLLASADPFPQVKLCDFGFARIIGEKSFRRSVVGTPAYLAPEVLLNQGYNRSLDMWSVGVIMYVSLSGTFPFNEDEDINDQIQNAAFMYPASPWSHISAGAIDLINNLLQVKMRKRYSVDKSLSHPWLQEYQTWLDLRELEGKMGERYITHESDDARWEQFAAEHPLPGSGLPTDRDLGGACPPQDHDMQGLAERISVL
The conditions noted are these: at 0.1 µM.

Protein kinase C theta type (Homo sapiens), sequence (Q04759 whole entry, looked up): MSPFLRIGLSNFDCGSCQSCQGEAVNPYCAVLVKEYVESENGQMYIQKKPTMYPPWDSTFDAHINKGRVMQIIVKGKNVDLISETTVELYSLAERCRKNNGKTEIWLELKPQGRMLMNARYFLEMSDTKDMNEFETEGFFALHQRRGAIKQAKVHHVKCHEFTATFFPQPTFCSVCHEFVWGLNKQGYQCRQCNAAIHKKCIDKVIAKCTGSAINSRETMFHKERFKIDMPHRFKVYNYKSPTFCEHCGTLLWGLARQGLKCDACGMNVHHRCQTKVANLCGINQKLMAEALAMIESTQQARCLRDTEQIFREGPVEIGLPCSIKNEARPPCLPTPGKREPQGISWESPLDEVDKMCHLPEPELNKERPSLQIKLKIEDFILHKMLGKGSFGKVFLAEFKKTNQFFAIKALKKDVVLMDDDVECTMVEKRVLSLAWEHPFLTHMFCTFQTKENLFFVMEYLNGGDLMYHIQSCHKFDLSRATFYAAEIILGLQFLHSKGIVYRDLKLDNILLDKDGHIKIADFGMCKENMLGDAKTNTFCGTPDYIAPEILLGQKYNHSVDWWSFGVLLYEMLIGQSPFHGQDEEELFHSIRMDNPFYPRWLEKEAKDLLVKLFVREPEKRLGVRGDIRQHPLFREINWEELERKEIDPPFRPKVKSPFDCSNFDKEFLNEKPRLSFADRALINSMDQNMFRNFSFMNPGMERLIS
Protein kinase C beta type (Homo sapiens), sequence (P05771 2-671 limits assumed): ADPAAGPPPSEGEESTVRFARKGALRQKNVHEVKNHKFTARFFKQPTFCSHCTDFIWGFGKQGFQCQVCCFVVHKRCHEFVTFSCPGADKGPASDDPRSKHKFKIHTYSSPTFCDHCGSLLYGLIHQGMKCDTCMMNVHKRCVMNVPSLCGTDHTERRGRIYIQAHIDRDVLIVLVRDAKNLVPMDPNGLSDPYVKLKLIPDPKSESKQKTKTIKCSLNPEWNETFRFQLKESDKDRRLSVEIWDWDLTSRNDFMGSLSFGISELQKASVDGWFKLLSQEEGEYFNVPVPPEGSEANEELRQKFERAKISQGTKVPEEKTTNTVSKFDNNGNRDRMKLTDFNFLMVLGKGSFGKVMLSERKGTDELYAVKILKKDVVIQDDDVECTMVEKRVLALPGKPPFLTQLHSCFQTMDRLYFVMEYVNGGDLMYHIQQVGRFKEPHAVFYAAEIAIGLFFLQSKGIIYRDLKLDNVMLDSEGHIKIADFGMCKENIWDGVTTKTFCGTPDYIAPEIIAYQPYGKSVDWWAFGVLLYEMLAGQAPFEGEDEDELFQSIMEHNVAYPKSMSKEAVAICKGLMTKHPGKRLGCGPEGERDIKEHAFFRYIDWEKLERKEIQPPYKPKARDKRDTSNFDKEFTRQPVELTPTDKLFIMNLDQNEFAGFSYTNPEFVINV
Protein kinase C eta type (Homo sapiens), sequence (P24723 whole entry): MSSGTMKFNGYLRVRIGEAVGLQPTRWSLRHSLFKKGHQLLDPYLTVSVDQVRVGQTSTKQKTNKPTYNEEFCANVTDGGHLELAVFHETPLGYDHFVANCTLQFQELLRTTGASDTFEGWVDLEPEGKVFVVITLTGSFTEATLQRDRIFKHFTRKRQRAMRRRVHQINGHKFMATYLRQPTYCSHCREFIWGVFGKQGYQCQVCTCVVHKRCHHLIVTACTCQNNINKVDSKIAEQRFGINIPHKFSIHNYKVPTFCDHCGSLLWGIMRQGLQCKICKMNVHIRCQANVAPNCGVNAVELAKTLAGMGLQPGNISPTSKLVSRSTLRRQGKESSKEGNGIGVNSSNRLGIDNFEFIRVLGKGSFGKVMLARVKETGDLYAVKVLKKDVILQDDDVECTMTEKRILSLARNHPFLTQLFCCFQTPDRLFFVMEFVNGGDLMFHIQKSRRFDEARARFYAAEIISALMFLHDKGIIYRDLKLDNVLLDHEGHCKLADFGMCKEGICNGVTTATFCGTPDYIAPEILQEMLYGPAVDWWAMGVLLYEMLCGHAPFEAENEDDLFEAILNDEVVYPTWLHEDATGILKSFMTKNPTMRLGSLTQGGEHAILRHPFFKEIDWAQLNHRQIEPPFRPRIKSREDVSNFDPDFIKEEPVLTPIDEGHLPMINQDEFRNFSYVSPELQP

The inhibition is the change of the read-out against control, counted positive when it falls. With `CN(c1ccc(NC(=O)NCCN2CCOCC2)cc1)c1ccnc(Nc2ccc(CS(C)(=O)=O)cc2)n1`, the inhibition in [1] is 0.31%; in [2] it was 1.27%; in [3] it was 4.06%; in [4] it was -0.51%; in [5] it was -0.33%; in assay [6], 0.46%. Further, the inhibition was 1.54% in assay [7]; 4.71% in [8]; 5.63% in [9]; 2.51% in [10]; 4.99% in assay [11]; 2.77% in assay [12]. Besides, the inhibition was 2.1% in assay [13]; 2.63% in assay [14]; 3.43% in [15]; 0.67% in assay [16]; -0.33% in assay [17]; 2.05% in assay [18]. Also, the inhibition came to 1.78% in [19] and 2% in assay [20].

For `COc1ccc2ncn(-c3cc(O[C@H](C)c4ccccc4C(F)(F)F)c(C(N)=O)s3)c2c1`, the inhibition came out at 0.59% in [1]; 0.69% in assay [2]; 0.52% in [3]; 0.07% in [4]; 0.04% in assay [5]; 0.44% in assay [6]. In addition, the inhibition in [7] is 1.04%; in [8], 1.89%; in [9] it was 1.45%; in [10] it was -2.52%; in assay [11], 3.02%; in assay [12], -1.03%. In addition, the inhibition in assay [13] was -0.45%; in assay [14] it was -0.16%; in assay [15] it was -0.58%; in assay [16], -0.24%; in assay [17], 0.08%; in assay [18], -0.46%. Moreover, the results for the inhibition in assay [19] and in assay [20] were 0.62% and 2.18%, respectively.

With `CCS(=O)(=O)c1ccc(OC)c(Nc2ncc(-c3cccc(F)c3)o2)c1`, the inhibition in [1] is 4.01%; in [2], 2.45%; in assay [3], 6.7%; in assay [4], 1.28%; in assay [5] it was 3.32%; in [6], -1.13%. Besides, the inhibition in assay [7] is 2.28%; in assay [8] it was 3.12%; in assay [9], 3.91%; in assay [10], 5.17%; in assay [11], 5.39%; in assay [12], 2.05%. In addition, the inhibition in assay [13] is 3.04%; in assay [14], 2.72%; in assay [15], 4.21%; in assay [16] it was 1.9%; in assay [17], 4.01%; in assay [18], 4.25%. The inhibition in assay [19] is 5.42%; in assay [20], 3.92%.

On to `Nc1ncnc2occ(-c3ccc(NC(=O)Nc4cc(C(F)(F)F)ccc4F)cc3)c12`, for which the inhibition in assay [1] is 2.41% and -0.72%; in assay [2], 0.57% and -0.25%; in assay [3] it was 1.31% and -1.17%; in [4], 0.16% and -0.04%; in [5], 0.52% and -0.37%; in [6] it was 1.05% and -0.26%. Further, the inhibition in assay [7] was 1.13% and 0.29%; in [8], 1.5% and 0.01%; in assay [9] it was 1.23% and -2.29%; in assay [10], -0.11% and -2.32%; in assay [11], 4.25% and -2.46%; in assay [12] it was 1.22% and 0.26%. Besides, the inhibition in assay [13] was 2.9% and 0.4%; in assay [14], 0.8% and -1.06%; in [15] it was -0.69% and -1.44%; in assay [16], 0.86% and -0.64%; in assay [17], 1.67% and 0.08%; in assay [18], 1.55% and -2.08%. The inhibition in [19] is 2.08% and -1.19%; in [20] it was 1.19% and -0.28%.
